Test results published in the supplement of paper PMC9262897, “Low-cost anti-mycobacterial drug discovery using engineered E. coli” (Nature Communications, 2022).
Where a name gives a salt, the structure may show the parent alone. ± gives the standard deviation of the averaged measurements.

Experiments:
Assay in all cases: growth (OD600 after 10 h); higher = more growth (less inhibition)
[1] = system: E. coli TESEC Alr+ wild-type control; conditions: compound 0.1 mM; raw OD600 reference: median of DMSO wells 0.241, cell-free background 0.041
Method: (§1)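 TESEC Mtb Alr E. coli, or the Alr+ wild-type control, in 384-well plates with Prestwick library compounds at 0.1 mM and 1% DMSO, across arabinose induction levels of 1E3 to 1E7 nM. Growth is read as OD600 after 10 h at 37 °C in triplicate biological replicates.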

E. coli TESEC Mtb Alr [2] = conditions: compound 0.1 mM
Method: as §1

E. coli TESEC Mtb Asd = conditions: compound 0.1 mM
Method: (§2)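 TESEC E. coli strains in which the native enzyme is deleted and replaced by arabinose-inducible Mtb Asd, DapB, CysH or TrpD, each grown in its selective medium. Strains were screened against the Prestwick library at 0.1 mM and 1% DMSO in 384-well format at low and high arabinose induction. Growth is read as OD600 after 10 h in triplicate.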

E. coli TESEC Mtb DapB = conditions: compound 0.1 mM
Method: as §2

[3] = system: E. coli TESEC Alr+ wild-type control; conditions: compound 0.1 mM; raw OD600 reference: median of DMSO wells 0.49, cell-free background 0.052
Method: (§3)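 TESEC Mtb Alr E. coli (ΔaraC ΔtolC ΔentC Δalr ΔdadX, arabinose-inducible Mtb Alr) or the Alr+ wild-type control strain, grown in defined M9-fructose medium without D-alanine in 96-well plates with Prestwick library compounds at 0.1 mM and 1% DMSO. Low Alr induction is 0.1 µM arabinose and high induction is 10 mM arabinose.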

E. coli TESEC Mtb Alr [4] = conditions: compound 0.1 mM; remark: listed apart in the source
Method: as §3

[5] = arabinose 1000 nM, raw OD600 reference: median of DMSO wells 0.294, cell-free background 0.041
[6] = arabinose 10000 nM, raw OD600 reference: median of DMSO wells 0.264, cell-free background 0.041
[7] = arabinose 100000 nM, raw OD600 reference: median of DMSO wells 0.201, cell-free background 0.041
[8] = arabinose 1000000 nM, raw OD600 reference: median of DMSO wells 0.193, cell-free background 0.041
[9] = arabinose 10000000 nM, raw OD600 reference: median of DMSO wells 0.146, cell-free background 0.041
[10] = arabinose induction (level): High, raw OD600 reference: median of DMSO wells 0.331, cell-free background 0.041
[11] = arabinose induction (level): Low, raw OD600 reference: median of DMSO wells 0.417, cell-free background 0.041
[12] = arabinose induction (level): High, raw OD600 reference: median of DMSO wells […], cell-free background 0.041
[13] = arabinose induction (level): Low, raw OD600 reference: median of DMSO wells 0.227, cell-free background 0.041
[14] = arabinose 100 nM, raw OD600 reference: median of DMSO wells 0.413, cell-free background 0.052
[15] = arabinose 10000000 nM, raw OD600 reference: median of DMSO wells […], cell-free background 0.052

Structure (SMILES)	growth [1]	growth (E. coli TESEC Mtb Alr [2]; [5])	growth (E. coli TESEC Mtb Alr [2]; [6])	growth (E. coli TESEC Mtb Alr [2]; [7])	growth (E. coli TESEC Mtb Alr [2]; [8])	growth (E. coli TESEC Mtb Alr [2]; [9])	growth (E. coli TESEC Mtb Asd; [10])	growth (E. coli TESEC Mtb Asd; [11])	growth (E. coli TESEC Mtb DapB; [12])	growth (E. coli TESEC Mtb DapB; [13])	growth [3]	growth (E. coli TESEC Mtb Alr [4]; [14])	growth (E. coli TESEC Mtb Alr [4]; [15])
O=C(O)CCNC(=O)c1ccc(/N=N/c2ccc(O)c(C(=O)O)c2)cc1 [Balsalazide Sodium]	0.276 ± 0.0079	0.318 ± 0.0085	0.2664 ± 0.0024	0.213 ± 0.0045	0.206 ± 0.0036	0.138 ± 0.0021	0.252 ± 0.008	0.434 ± 0.012	0.232 ± 0.0039	0.241 ± 0.014	0.465 ± 0.057	0.394 ± 0.035	0.378 ± 0.014
Cc1ccnc(NS(=O)(=O)c2ccc(N)cc2)n1 [Sulfamerazine]	0.245 ± 0.0069	0.293 ± 0.013	0.229 ± 0.0029	0.211 ± 0.0032	0.154 ± 0.0069	0.133 ± 0.004	0.437 ± 0.023	0.4484 ± 0.0033	0.21 ± 0.0031	0.228 ± 0.018	0.515 ± 0.075	0.42 ± 0.0052	0.334 ± 0.0087
CCOc1ccccc1OC(c1ccccc1)C1CNCCO1 (stereo unspecified) [Reboxetine mesylate]	0.203 ± 0.0099	0.265 ± 0.023	0.253 ± 0.012	0.2 ± 0.02	0.15 ± 0.0074	0.1507 ± 0.0007	0.249 ± 0.038	0.296 ± 0.061	0.15 ± 0.0036	0.183 ± 0.021	0.542 ± 0.061	0.402 ± 0.015	0.336 ± 0.022
CN(CCCCCCCCCCN(C)C(=O)Oc1cccc([N+](C)(C)C)c1)C(=O)Oc1cccc([N+](C)(C)C)c1 [Demecarium bromide]	0.04127 ± 0.00031	0.0415 ± 0.00053	0.03993 ± 5.8e-05	0.0453 ± 0.0065	0.03943 ± 0.00023	0.0426 ± 0.0012	0.0473 ± 0.00079	0.047 ± 0.0013	0.0492 ± 0.00091	0.0493 ± 0.0005	0.051 ± 0.00093	0.0633 ± 0.0063	0.0536 ± 0.0014
CC1(C)OC(=O)NC1=O [Dimethadione]	0.243 ± 0.0066	0.295 ± 0.016	0.2697 ± 0.0012	0.191 ± 0.017	0.184 ± 0.0086	0.139 ± 0.0053	0.292 ± 0.005	0.414 ± 0.022	0.182 ± 0.0086	0.199 ± 0.05	0.526 ± 0.075	0.406 ± 0.017	0.347 ± 0.011
CCc1c(C)[nH]c2c1C(=O)C(CN1CCOCC1)CC2 (stereo unspecified) [Molindone hydrochloride]	0.221 ± 0.013	0.3135 ± 0.00076	0.251 ± 0.011	0.202 ± 0.018	0.166 ± 0.0061	0.1542 ± 0.0015	0.274 ± 0.06	0.36 ± 0.064	0.189 ± 0.0083	0.25 ± 0.025	0.472 ± 0.013	0.409 ± 0.016	0.33 ± 0.017
CN(C)CCC(c1ccc(Cl)cc1)c1ccccn1 (stereo unspecified) [Chlorpheniramine maleate]	0.22 ± 0.0024	0.264 ± 0.022	0.259 ± 0.0028	0.18 ± 0.018	0.162 ± 0.0019	0.135 ± 0.0055	0.291 ± 0.091	0.399 ± 0.061	0.187 ± 0.012	0.23 ± 0.0095	0.466 ± 0.037	0.4277 ± 0.0018	0.325 ± 0.01
